# Results reported in PubChem BioAssay (NCATS).
# Results filed as inconclusive are left out. Calls of active or inactive are those of the source. The call rests on the fitted dose curve; in most records, active means well fitted cell-killing curve with a large enough effect; inconclusive means small, poorly fitted or top-dose-only effect; inactive means flat fitted curve, though single readings scatter.
# Test: qHTS assay to identify small molecule inhibitors of chordoma cells - UCH-2 (AID 1259356)
# Details: UCH-2 chordoma viability, CellTiter-Glo ATP luminescence, 48 h; series mostly up to 46.1 µM
# Excerpt: NIH Chemical Genomics Center [NCGC]
# Chordoma is a rare and slow growing tumor that can occur anywhere along the spine, from the base of the skull to the tailbone. Current treatment options for chordoma is surgery and radiation therapy for those who are not candidates for surgery. But chordomas tend to return in the same location or surrounding areas of the original tumor after surgery and/or radiation. Chemotherapy can slow down the progression of the tumor. As chordoma is slow growing, the general cytotoxic agents that kill fast growing cells are ineffective, and some patients have been reported to respond to molecularly targeted drugs.
# NCATS Pharmaceutical Collection (NPC) containing approximately 3000 clinically approved and investigational drugs were used to screen at 15 concentrations in a chordoma cell lines, UCH-2, to identify small molecule compounds that can inhibit chordoma cell growth.
# NCGC Assay Protocol Summary:
# Human chordoma cell line UCH-2 was dispensed at 800 per well in 4uL of culture medium into white solid bottom 1536-well plates (Corning Life Sciences, Corning, NY) using a Multidrop Combi (Thermo Scientific, Waltham, MA) dispenser. The assay plates were incubated at 37 C and 5% CO2 for an overnight, and then 23nL of compounds dissolved in DMSO and positive control were transferred using a Pintool station (Wako, San Diego, CA). Compound treatment was followed by the addition of 1uL of the combination compounds (1uM Auranofin, 500nM each of Camptothecin, Doxorubicin, Rubitecan, and Topotecan) and assay medium to each well of the assay plates using Flying Reagent Dispenser (FRD, Aurora Discovery, San Diego, CA). The assay plates were incubated at 37 C and 5% CO2 for 48hr. Then 5uL of CellTiter-Glo reagent (Promega Corporation, Madison, WI) was added to each well of the assay plates using FRD. After 30min incubation at room temperature, the luminescence signal was quantified using a ViewLux plate reader (PerkinElmer, Shelton, CT).
row,SMILES,outcome
1,CCCOC(=O)c1ccc(N)cc1,inactive
2,CCCCCCCCCCCCCCCCCCO,inactive
3,O=C1c2ccccc2S(=O)(=O)N1CCCCN1CCN(c2ncccn2)CC1,inactive
4,CC1(C)S[C@@H]2[C@H](N=CN3CCCCCC3)C(=O)N2[C@H]1C(=O)O,inactive
5,NCc1ccc(S(N)(=O)=O)cc1,inactive
6,O=C(O)Cn1c(C(=O)Nc2nc(-c3ccccc3Cl)cs2)cc2ccccc21,inactive
7,O=C(CCBr)N1CCN(C(=O)CCBr)CC1,inactive
8,CNCc1ccccc1,inactive
9,O=S1(=O)OC(c2ccc(O)cc2)(c2ccc(O)cc2)c2ccccc21,inactive
10,Cc1ccsc1/C=C/C1=NCCCN1C,inactive
11,O=C(OOC(=O)c1ccccc1)c1ccccc1,inactive
12,CNc1c2c(nn1C)CCCC2,inactive
13,CCCCCCCC(=O)OCC(COC(=O)CCCCCCC)OC(=O)CCCCCCC,inactive
14,Cc1cc(C)nc(NS(=O)(=O)c2ccc(N)cc2)n1,inactive
15,CC(=O)SC[C@@H](Cc1ccccc1)C(=O)NCC(=O)OCc1ccccc1,inactive
16,CC1CCN(CCCC(=O)c2ccc(F)cc2)CC1,inactive
17,CC[N+](CC)(CC(=O)Nc1c(C)cccc1C)Cc1ccccc1,inactive
18,OCC(O)CS (stereo not given),inactive
19,CCOC(=O)c1cccnc1,inactive
20,O=C(/C=C/c1ccc(O)c(O)c1)O[C@@H]1C[C@@](OC(=O)/C=C/c2ccc(O)c(O)c2)(C(=O)O)C[C@@H](O)[C@@H]1O,inactive

row,SMILES,outcome
1,CC(=O)N[C@@H](CC(C)C)C(=O)O,inactive
2,O=C(O)[C@@H]1[C@H]2C[C@H]3c4[nH]c5ccccc5c4CCN3C[C@@H]2CC[C@@H]1O,inactive
3,OC(CCN1CCCC1)(c1ccccc1)C1CCCCC1 (stereo not given),inactive
4,CC(=O)NS(=O)(=O)c1ccc(N)cc1,inactive
5,CC(=O)NCc1c(I)c(NC(C)=O)c(I)c(C(=O)O)c1I,inactive
6,CCN(CC)CCOC(=O)C(c1ccccc1)c1ccccc1,inactive
7,CN[C@@H]1[C@@H](O)[C@@H](O[C@@H]2[C@H](O)[C@H](O[C@H]3OC(CN)=CC[C@H]3N)[C@@H](N)C[C@H]2N)OCC1(C)O (stereo not given in full),inactive
8,C[C@@H]1O[C@@H](OC[C@H]2O[C@@H](Oc3c(-c4ccc(O)c(O)c4)oc4cc(O)cc(O)c4c3=O)[C@H](O)[C@@H](O)[C@@H]2O)[C@H](O)[C@H](O)[C@H]1O,inactive
9,CCN(CC)CC1CCCCN1CC(=O)N1c2ccccc2C(=O)Nc2cccnc21 (stereo not given),inactive
10,C=CCNC(N)=S,inactive
11,CN1CCN(C(=O)C2CCCCC2)CC1,inactive
12,CC(=O)N[C@H]1[C@H]([C@H](O)[C@H](O)CO)OC(C(=O)O)=C[C@@H]1N=C(N)N,inactive
13,C[C@@H]1CCC[C@H](C)N1,inactive
14,COc1ccc(-c2cc(=O)c3c(O)cc(O[C@@H]4O[C@H](CO[C@@H]5O[C@@H](C)[C@H](O)[C@@H](O)[C@H]5O)[C@@H](O)[C@H](O)[C@H]4O)cc3o2)cc1O,inactive
15,COc1ccc(C(=O)NCc2ccc(OCCN(C)C)cc2)cc1OC,inactive
16,O=C(NCN1CCOCC1)c1cnccn1,inactive
17,CCOc1ccccc1O[C@H](c1ccccc1)[C@H]1CNCCO1,inactive
18,Cc1ccc2c(c1)c1c3n2CCNC3CCC1 (stereo not given),inactive
19,CC1(c2ccccc2)OC(C(=O)O)=CC1=O (stereo not given),inactive
20,COc1ccccc1OC(=O)Oc1ccccc1OC,inactive
